Drawing on PubChem BioAssay AID588519 (ICCB-Longwood Screening Facility, Harvard Medical School, 2011), this text covers % elongation and z-score for 41 compounds.

The target in the experiment is Genome polyprotein (Poliovirus type 1 (strain Mahoney)) (UniProt P03300). Put plainly: inhibitors of poliovirus polymerase RNA elongation – biochemical, fluorescence polarization, total intensity, primary screen (AID 588519). For z-score: compound at 16.7 µg/mL. The note with it: stronger effect = lower value; for % elongation: compound at 16.7 µg/mL; for z-score: measured here: FP z-score. (In general: Polarisation of emitted light reports the rotation of a fluorescent probe.)

The mark [1] stands for this setting: measured here: total intensity read-out.

Each structure is given as a SMILES string. Out of some 150,000 compounds screened, about 1,000 (0.67%) were called active. Cut-off read from the data, not from the text of the source: active = % elongation below about 90%; inactive = the rest, inconclusive results apart. What follows is part of a selection rich in actives, with near analogues and random picks from the rest.

Genome polyprotein (Poliovirus type 1 (strain Mahoney)), sequence (P03300 1749-2209 limits assumed): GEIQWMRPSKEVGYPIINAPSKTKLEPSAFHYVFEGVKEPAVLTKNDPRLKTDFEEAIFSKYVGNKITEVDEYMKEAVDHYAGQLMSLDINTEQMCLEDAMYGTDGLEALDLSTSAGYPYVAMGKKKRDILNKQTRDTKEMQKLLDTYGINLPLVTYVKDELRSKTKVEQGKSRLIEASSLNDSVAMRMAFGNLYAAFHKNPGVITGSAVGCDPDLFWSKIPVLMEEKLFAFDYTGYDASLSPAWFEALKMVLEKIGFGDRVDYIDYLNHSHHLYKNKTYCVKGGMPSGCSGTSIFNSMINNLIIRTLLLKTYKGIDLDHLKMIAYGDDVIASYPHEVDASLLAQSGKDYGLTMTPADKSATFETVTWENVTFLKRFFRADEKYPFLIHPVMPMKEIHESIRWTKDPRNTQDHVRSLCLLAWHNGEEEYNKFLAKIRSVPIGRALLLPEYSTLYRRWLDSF

`Cc1cc(Nc2ccc(Cl)cc2)c2ccccc2n1`: the % elongation was 92% (inactive) and the z-score was determined as -1. Besides, the % elongation under setting [1] was 93%.

In the case of `CC(=O)Nc1nc2ccccc2n1Cc1ccc(C)cc1`, the % elongation is 100% (inactive) and the z-score is -0.7. Besides, the % elongation under setting [1] was determined as 102%.

Turning to `O=C(CSc1nc2c(c(=O)[nH]1)CN(Cc1ccc(F)cc1)CC2)Nc1ccccc1Cl`, the % elongation was -15% (active) and the z-score is -8.9. Moreover, the % elongation under setting [1] stood at 19%.

Take `CCCCCC(=O)Nc1cc(-c2nc3cc(C)cc(C)c3o2)ccc1C`: the % elongation was 103% (inactive) and the z-score is 0.3. For the same compound, the % elongation under setting [1] was determined as 102%.

Regarding `CN(C)C(=O)CCSc1nc2cc(Cl)ccc2o1`, the % elongation is 103% (inactive) and the z-score was 0.3. Besides, the % elongation under setting [1] came to 102%.

As to `COC(=O)c1c(NC(=O)c2cccs2)sc2c1C(C(=O)OC)CC2` (stereo not drawn), the % elongation was 99% (inactive) and the z-score was -0.7. Also, the % elongation under setting [1] is 97%.

As for `O=C(Nc1cccc(Cl)c1)N1CCC(n2nnc3cc(F)ccc32)CC1`, the % elongation is 102% (inactive) and the z-score is 0.2. The % elongation under setting [1] came out at 100%.

In the case of `CC[n+]1c(C)n(-c2ccccc2)c2ccc(N)cc21`, the % elongation is 102% (inactive) and the z-score is 0.2. For the same compound, under setting [1], the % elongation was determined as 106%.

For the compound `Cc1cccc(OCCOc2ccc(Br)cc2/C=C2\SC(=S)NC2=O)c1`, the % elongation is 101% (inactive) and the z-score was found to be -0.2. Besides, the % elongation under setting [1] was found to be 104%.

On to `CCc1cc(=O)oc2c(C)c3c(cc12)CN(Cc1ccccc1)CO3`, for which the % elongation was 100% (inactive) and the z-score is -0.7. The % elongation under setting [1] turned out to be 104%.

In the case of `S=C(c1ccc(-c2ccc(Cl)cc2)o1)N1CCN(c2ccccc2)CC1`, the % elongation was 63% (active) and the z-score is -4.2. Further, the % elongation under setting [1] worked out at 70%.

Consider `CCC(=O)Nc1ccc(C(=O)n2nnc3ccccc32)cc1`, for which the % elongation is 104% (inactive) and the z-score was 1. Further, the % elongation under setting [1] is 102%.

As for `CCOC(=O)c1c(N)sc2c1CCCS2`, the % elongation was 64% (active) and the z-score is -3.9. In addition, under setting [1], the % elongation was determined as 74%.

As for `CCN(C(=O)CN1CCCCC1)c1nc2ccc(C)cc2s1`, the % elongation was 102% (inactive) and the z-score was found to be -0.3. For the same compound, the % elongation under setting [1] was found to be 103%.

With `COC(=O)COc1ccc(CSc2nc3ccccc3c(=O)n2C)cc1`, the % elongation is 100% (inactive) and the z-score is -0.3. The % elongation under setting [1] was determined as 95%.

Consider `COC(=O)c1c(NC(=O)CCCOc2ccccc2)sc2c1CCC(C)C2` (stereo not drawn), for which the % elongation is 105% (inactive) and the z-score amounted to 0.2. Further, the % elongation under setting [1] worked out at 112%.

With `COc1ccc(OCCOc2ccccc2F)cc1`, the % elongation was 104% (inactive) and the z-score stood at 1.2. Besides, the % elongation under setting [1] came out at 102%.

As to `NC(=S)N1CCCCC1`, the % elongation is 99% (inactive) and the z-score was -0.1. For the same compound, the % elongation under setting [1] was 100%.

For `COC(=O)C(Cc1ccccc1)NC(=O)c1n[nH]c(=O)c2ccccc12` (stereo not drawn), the % elongation is 101% (inactive) and the z-score came to -0.2. Under setting [1], the % elongation amounted to 100%.

`COc1ccc(NC(=S)N2CCCCC2)cc1`: the % elongation is 100% (inactive) and the z-score came to -0.3. Under setting [1], the % elongation worked out at 108%.

On to `O=C(C1CCN(S(=O)(=O)c2ccc3[nH]c4c(c3c2)CCCCC4)CC1)N1CCCC1`, for which the % elongation is 100% (inactive) and the z-score was -1. Moreover, under setting [1], the % elongation is 97%.

`Cc1ccc2nc(CSc3nnc(-c4ccccc4)o3)cc(=O)n2c1`: the % elongation is 99% (inactive) and the z-score was -0.7. For the same compound, the % elongation under setting [1] stood at 92%.

On to `O=C(CSC(=S)N1CCCC1)Nc1ccccc1OC(F)F`, for which the % elongation is 105% (inactive) and the z-score was 0.5. Further, the % elongation under setting [1] was 104%.

`O=C(ON1C(=O)CCC1=O)c1ccccc1`: the % elongation was 80% (active) and the z-score is -2.1. The % elongation under setting [1] amounted to 89%.

As to `CS(=O)(=O)C1=NSC2=NC(=O)/C(=C\c3ccco3)C(=N)N21`, the % elongation is 66% (active) and the z-score is -10.9. Further, the % elongation under setting [1] turned out to be 23%.

In the case of `O=C1CCC(=O)N1OCC1CCCN2CCCCC12` (stereo not drawn), the % elongation was 104% (inactive) and the z-score worked out at 0.1. Also, under setting [1], the % elongation was found to be 108%.

With `CCN(C(=O)c1sc2nc3n(c(=O)c2c1C)CCCC3)c1ccccc1`, the % elongation is 100% (inactive) and the z-score was -1.2. Moreover, the % elongation under setting [1] stood at 100%.

With `Cc1ccc(NC(=O)CC(=O)Nc2ccc(C)cc2)cc1`, the % elongation was 106% (inactive) and the z-score is 0.3. For the same compound, the % elongation under setting [1] amounted to 102%.

`NS(=O)(=O)c1ccc(CCN(Cc2nc3ccsc3c(=O)[nH]2)Cc2nc3ccsc3c(=O)[nH]2)cc1`: the % elongation was 111% (inactive) and the z-score stood at 1.1. For the same compound, the % elongation under setting [1] was 110%.

Consider `Cc1ccc(NC2=C/C(=N/S(=O)(=O)c3ccc(F)cc3)c3ccccc3C2=O)cc1C`, for which the % elongation is 102% (inactive) and the z-score came to 0.1. The % elongation under setting [1] amounted to 106%.

As for `Cn1c(=O)c(=O)n(C)c2cc(NC(=O)c3ccccc3Br)ccc21`, the % elongation is 109% (inactive) and the z-score was 1.1. The % elongation under setting [1] is 113%.

Consider `c1ccc2cc3cnccc3cc2c1`, for which the % elongation is 100% (inactive) and the z-score was determined as -0.3. In addition, the % elongation under setting [1] came to 102%.

In the case of `CCCN(Cc1nc2cc(Cl)ccc2c(=O)[nH]1)C(=S)NC`, the % elongation is 99% (inactive) and the z-score is -0.3. Under setting [1], the % elongation was found to be 99%.

For `N#CSc1ccc(N)c(Br)c1`, the % elongation is 75% (active) and the z-score was -3.8. For the same compound, the % elongation under setting [1] turned out to be 83%.

With `CCOc1ccc(N2CC(c3nc4ccccc4n3CCOc3ccc(OC)cc3)CC2=O)cc1` (stereo not drawn), the % elongation is 111% (inactive) and the z-score was 0.9. Moreover, the % elongation under setting [1] is 107%.

As to `O=C1Nc2ccccc2C1=Nc1cccc(C(F)(F)F)c1`, the % elongation is 88% (active) and the z-score is -1.2. Further, the % elongation under setting [1] is 90%.

Turning to `O=C(Nc1ccccc1I)C1CCCO1` (stereo not drawn), the % elongation was 101% (inactive) and the z-score is 0.2. For the same compound, under setting [1], the % elongation stood at 100%.

Regarding `O=c1c(Cl)c(NC2CC2)cnn1-c1ccccc1`, the % elongation was 102% (inactive) and the z-score was 0.2. Also, the % elongation under setting [1] stood at 103%.

For the compound `O=C(Oc1ccc(Br)cc1)c1ccco1`, the % elongation was 101% (inactive) and the z-score was -0.3. In addition, the % elongation under setting [1] is 105%.

As for `O=C(Nc1sc2c(c1C(=O)NCCc1ccccc1)CCC2)c1ccco1`, the % elongation was 103% (inactive) and the z-score came to 0.4. In addition, the % elongation under setting [1] worked out at 105%.

With `O=C(COC(=O)c1cccs1)NCc1cccs1`, the % elongation was 100% (inactive) and the z-score amounted to -0.1. Under setting [1], the % elongation was 101%.
